# An excerpt weighted towards active compounds, which were near 5.3% of everything screened.
# TDP1 inh: qHTS Assay for Inhibitors of Tyrosyl-DNA Phosphodiesterase (TDP1); Tyrosyl-DNA phosphodiesterase 1 (Homo sapiens), Q9NUW8; recombinant TDP1, AlphaScreen DNA substrate cleavage; Potency, µM (top dose mostly 130 µM), without a hit: at the top dose activity change, negative = inhibition, hits mostly inhibitors; hit rate 0.28% among 350,000; AID 485290, 2010; further: potency means the concentration at half of the fitted maximal effect; on the % scale 0 is the no-effect control and ±100 the full control effect; nearly all actives have a fitted effect of over 40% in size
#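 Signal: AlphaScreen proximity between streptavidin donor and anti-FITC acceptor beads on intact substrate. Reaction: Tdp1 1 nM, substrate 15 nM final, 5 min RT after 15 min compound preincubation.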
# Six1-Eya2 blk: qHTS Assay for Inhibitors of the Six1/Eya2 Interaction. activity change, % (test concentration not listed). AlphaScreen GST-Six1/His-Eya2 binding, biochemical; stronger effect = lower value. hit rate 0.56% among 360,000. AID 651725, 2012; in the data active means activity change below about -65%; inconclusive means mostly about -30% to -63%; further: on the % scale 0 is the no-effect control and ±100 the full control effect
#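 AlphaScreen with GST-Six1 and His-Eya2 (5X mix: 250 nM and 500 nM), glutathione donor and nickel acceptor beads; buffer 50 mM Tris pH 8.0, 300 mM NaCl, 1 mM TCEP; 1 h at 37 C in the dark.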
# BAZ2B block: qHTS Assay for Inhibitors of BAZ2B | Bromodomain adjacent to zinc finger domain protein 2B (Homo sapiens), Q9UIF8 | AlphaScreen BAZ2B-H3K14Ac peptide displacement | Potency, µM (doses to about 114 µM), for inactives: top-dose activity change, negative = inhibition, usual class: inhibitors | hit rate 4.4% among 360,000 | AID 504333, 2011; further: potency means the concentration at half of the fitted maximal effect; on the % scale 0 is the no-effect control and ±100 the full control effect; nearly all actives have a fitted effect of over 60% in size
#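 Compounds, titrated to a top concentration of 110 uM, were incubated 30 min at room temperature with preformed BAZ2B/acetyl-K14 H3 peptide complex (50 nM each). Proximity signal was measured by AlphaScreen after 20 min with beads.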
# JMJD2A Tudor inh: qHTS Assay for Inhibitors of JMJD2A-Tudor Domain; Lysine-specific demethylase 4A (Homo sapiens), O75164; AID 504339, 2011; Potency, µM (series often up to 114 µM), for inactives: at the highest dose activity change, negative = inhibition, hits mostly inhibitors; hit rate 4.4% among 390,000; AlphaScreen JMJD2A-Tudor / H3K4me3 peptide binding; further: potency means the concentration at half of the fitted maximal effect; on the % scale 0 is the no-effect control and ±100 the full control effect; nearly all actives have a fitted effect of over 50% in size
# CtBP-E1A inh: qHTS Assay for Inhibitors of the CtBP/E1A Interaction; CtBP / adenovirus E1A interaction (AlphaScreen); AlphaScreen GST-E1A/His-CtBP binding, 1536-well; stronger effect = lower value; activity change, % (no concentration beside the values); hit rate 0.49% among 340,000; in the data active means activity change below about -65%; inconclusive means mostly about -30% to -63%; further: on the % scale 0 is the no-effect control and ±100 the full control effect
#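 Protein mix (5X: 125 nM each GST-E1A, His-CtBP) was incubated with pinned compound 2 h at 37 deg C in dark, in 50 mM Tris pH 8.0 buffer with 300 mM NaCl. Glutathione donor and nickel acceptor beads followed; AlphaScreen signal read after 1 h.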
# HP1b chromo inh: HTS for Inhibitors of HP1-beta Chromodomain Interactions with Methylated Histone Tails | hit rate 0.56% among 390,000 | Potency, µM (top dose mostly 114 µM), inactives show top-dose activity change, negative = inhibition, usual class: inhibitors | Chromobox protein homolog 1 (Homo sapiens), P83916 | AlphaScreen HP1-beta / biotin-H3K9me3 peptide binding | AID 540317, 2011; further: potency means the concentration at half of the fitted maximal effect; nearly all actives have a fitted effect of over 70% in size
# Target sequence (P83916 whole entry, looked up): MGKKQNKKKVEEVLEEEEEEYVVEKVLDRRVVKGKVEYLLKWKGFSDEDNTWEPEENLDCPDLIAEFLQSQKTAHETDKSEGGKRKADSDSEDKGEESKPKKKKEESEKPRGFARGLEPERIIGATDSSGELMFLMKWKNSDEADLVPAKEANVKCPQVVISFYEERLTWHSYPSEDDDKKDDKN
#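 AlphaScreen: HP1-beta (50 nM) preformed 30 min with biotin-H3(1-18)K9me3 peptide (50 nM) in PBS pH 7.4, 0.01% Tween-20. Compound added for 30 min at RT, then streptavidin donor/nickel chelate acceptor beads (10 ug/mL) for 30 min.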
# ME-1 prolif: qHTS Assay for Compounds Blocking the Interaction Between CBF-beta and RUNX1 for the Treatment of Acute Myeloid Leukemia: ME-1 cellular proliferation; hit rate 20% among 140; Potency, µM (doses to about 56.1 µM), inactives show top-dose activity change, negative = inhibition, hits mostly inhibitors; shares compounds with BAZ2B block; AID 504370, 2011; ME-1 cell proliferation, ATP luminescence, 48 h
# G9a inh: qHTS Assay for Inhibitors of Histone Lysine Methyltransferase G9a: Hit Confirmation; shares compounds with JMJD2A Tudor inh; G9a H3K9 monomethylation, AlphaScreen, 2 h; Potency, µM, usual class: inhibitors; hit rate 89% among 370; AID 588344, 2011; further: potency means the concentration at half of the fitted maximal effect; nearly all actives have a fitted effect of over 65% in size
# Target sequence (Q96KQ7 913-1193 limits assumed): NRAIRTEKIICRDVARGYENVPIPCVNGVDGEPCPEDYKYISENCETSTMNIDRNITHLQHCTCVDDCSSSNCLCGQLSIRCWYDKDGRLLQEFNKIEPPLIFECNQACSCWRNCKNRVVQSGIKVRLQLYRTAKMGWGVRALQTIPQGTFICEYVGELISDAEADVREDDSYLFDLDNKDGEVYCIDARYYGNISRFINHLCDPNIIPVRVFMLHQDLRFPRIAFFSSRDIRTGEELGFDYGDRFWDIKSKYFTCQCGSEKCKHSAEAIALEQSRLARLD
# An asterisk follows results filed as active; ? = inconclusive; . = no result given; ! = not active in a repeat; [ ] = dose if it differs, or a comment. Unless noted, the call rests on the fitted dose curve; in most records, active means well fitted curve in the direction sought with a large enough effect; inconclusive means small, poorly fitted or top-dose-only effect, or another doubt; inactive means no such curve, though single readings can be large; an effect the other way counts as inactive or inconclusive.
SMILES,TDP1 inh,Six1-Eya2 blk,BAZ2B block,JMJD2A Tudor inh,CtBP-E1A inh,HP1b chromo inh,others
CCn1cc(C(=O)NCc2ccccc2)c2ccccc21,3%,3,2%,-10%,-1,10%,
Cc1ccc(/C=C2/C(=O)NC(=O)N(Cc3ccc(F)cc3)C2=O)o1,0%,.,-16%,.,.,.,
CCc1ccc(C(=O)NN(C(=O)c2cc(C)cc(C)c2)C(C)(C)C)cc1,7%,.,.,.,.,.,
COC(=O)C1=C(C)N(Cc2ccco2)C(=O)/C1=C\c1ccc(N(C)C)cc1,4%,-1,?,16µM*,-4,-73%,
CCCCN1CCS(=O)(=O)N(Cc2ccccc2Br)CC(C(=O)OC)C1 (stereo unspecified),-4%[56.1 µM],1,.,-11%,-2,97%,
Cc1c(C(=O)c2cccc3ccccc23)c2cccc3c2n1[C@@H](CN1CCOCC1)CO3,9%,.,.,.,.,.,
CCOP(=S)(OCC)Oc1ccc([N+](=O)[O-])cc1,1%,.,.,.,.,.,
Cc1ccc(OCC(=O)N2CCN(Cc3cccnc3)CC2)cc1,-13%,1,.,4µM*,6,?,G9a inh=16*
Cc1cc(N2CCNCC2)nc2ccccc12,.,2,-5%,-17%,7,34%,G9a inh=?
CCc1nc(SC)ncc1C(=O)Nc1ccc(Cl)cc1C(=O)c1ccccc1,4%,.,-1%,-18%,.,28%,
CSc1ccc(CN2CCN(C(=O)COc3cccc(C)c3)CC2)cc1,3%,5,50µM*,8.9µM*,-15,40µM*,G9a inh=40*
COc1ccc(CCn2c(O)c(C=Nc3ccc(F)cc3)c(=O)[nH]c2=O)cc1OC,0%,-5,-3%,-24%,.,20%,
Cc1nc2c(=O)n(C)c(=O)nc-2n(C)n1,6%,-20,-5%,6%,-3,17%,
CN(N=O)c1cc(O)ccc1O,?,.,.,6.3µM*,.,?,ME-1 prolif=40µM*
CCn1nc(-c2ccccc2)nc2c(=O)n(C)c(=O)nc1-2,5%,-27,3%,-14%,-26,36%,ME-1 prolif=11µM*
O=C(O)CC1OCC=C2CN3CCC45C6=CC(=O)C(=O)C([N+](=O)[O-])=C6NC4C1C2CC35 (stereo unspecified),-1%,20,?,2.5µM*!,?,55%,
CCCCc1ccc(C(=O)O)nc1,15%[56.1 µM],-87*,4µM*,9%,-68*,33%,ME-1 prolif=?
C=CCN1CCc2cccc3c2C1Cc1ccc(O)c(O)c1-3 (stereo unspecified),6%,.,.,.,.,.,
CCCCC(=O)N/N=C/c1c(O)n(Cc2ccc(F)cc2)c(=O)[nH]c1=O,10%,-68*,?,-30%,?,26%,
C=C1CC[C@H](O)C/C1=C/C=C1\CCC[C@]2(C)[C@H]1CC[C@H]2[C@@H](C)CCCC(C)C,17%[21 µM],.,.,.,.,.,ME-1 prolif=-2%
O=C1NC(=O)C(=Cc2ccc3c(c2)OCO3)C(=O)N1,1%,.,-14%,.,.,.,
O=C(COc1ccc(Cl)cc1)N1CCN(Cc2ccc([N+](=O)[O-])cc2)CC1,0%,-9,.,11µM*,.,?,G9a inh=35*
c1ccc(CNCCc2ccc3c(c2)OCO3)nc1,7%,-30,45µM*,?,8,4%,G9a inh=?
COc1cccc(CNCCc2c[nH]c3ccccc23)c1OC,11%,2,-16%,3%,-2,28%,
O=[N+]([O-])c1cccc(CN2CC=C(c3ccc(F)cc3)CC2)c1,.,-10,?,?,-6,-15%,
SMILES,TDP1 inh,Six1-Eya2 blk,BAZ2B block,JMJD2A Tudor inh,CtBP-E1A inh,HP1b chromo inh,others
CN(C)c1ccc(C=C2C(=O)NC(=S)NC2=O)cc1,.,1,.,50µM*,1,-3%,
Cc1cccc(-n2c(O)c(/C=N/Nc3nc4c(c(=O)n(C)c(=O)n4C)n3C)c(=O)[nH]c2=S)c1,3%,-90*,?,?,-73*,-19%,ME-1 prolif=-13%
CC(C)(Cl)Cl,3%,.,.,.,.,.,
NCCNC[C@@H](N)CCCN=C(N)N[N+](=O)[O-],19%,.,.,.,.,.,
COc1cc(N2CCOCC2)ccc1/C=C1\C(=O)NC(=O)N(Cc2ccc3c(c2)OCO3)C1=O,-5%,-3,?,-31%,-4,-10%,
Fc1cccc(CCNCc2ccccn2)c1,-8%,-11,20µM*,3.5µM*,-14,-1%,G9a inh=28*
Cc1cc(C(=O)OCC(=O)NC(=O)c2cccn2C)c2ccccc2n1,0%,2,18%,11%,7,13%,
COC(=O)CCCc1[se]c2ccccc2c1I,1%,.,.,.,.,.,
CCCCNC(=O)Oc1c(Br)cc2sc(=O)oc2c1Br,.,.,50µM*,.,.,.,ME-1 prolif=?
CCc1nc(-c2ccc(C)nc2OC)no1,2%,-9,-7%,-12%,1,7%,G9a inh=1.8*
COc1ccc(CCNCc2ccc(C)s2)cc1OC,2%,-6,-18%,-23%,5,5%,
